Sampled rows, rich in hits. Any-hit rate of the full collection: about 8.3%.
FMDV inh = High Throughput Screening for Foot and Mouth Disease Virus Antivirals; FMDV antiviral cell-based qHTS; Potency, µM (series often up to 57.9 µM), for the others: at the highest dose activity change, negative = inhibition, usual class: inhibitors; 1.2% of 410,000 active; calls by dose curve; tested in HEK293T cells; note: read-out not given here; potency is the fitted concentration of half-maximal effect; nearly all actives have a fitted effect of over 45% in size
LASV entry inh = qHTS for Inhibitors of binding or entry into cells for Lassa Virus; Lassa virus pseudotype entry inhibition, cell reporter; Potency, µM (series often up to 37.9 µM), for inactives: top-dose activity change, negative = inhibition, hits mostly inhibitors; 1.2% of 300,000 active; AID 540256, 2011; calls by dose curve; tested in HEK293 cells; note: potency is the fitted concentration of half-maximal effect; nearly all actives have a fitted effect of over 50% in size
MARV entry inh = qHTS for inhibitors of binding or entry into cells for Marburg Virus. Marburg virus pseudotyped entry inhibition, cell reporter. AID 540276, 2011. Potency, µM (series often up to 37.8 µM), inactives show top-dose activity change, negative = inhibition, hits mostly inhibitors. 1.8% of 300,000 active; calls by dose curve; tested in HEK293 cells; note: potency is the fitted concentration of half-maximal effect
HCMV antiviral = qHTS Assay for inhibitors of the human cytomegalovirus (HCMV) | HFF cells, HCMV-luciferase reporter, 72 h; hits give low values | activity change, negative = inhibition, % at 57.5 µM | 4.5% of 410,000 active | AID 1259415, 2018; in the data active = activity change below about -60%; inconclusive = no clear call, values can overlap the other calls; inactive = above about -39%
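Two-dose cell screen: HFF monolayers treated with compounds and infected with luciferase-expressing HCMV at 1 PFU/cell, 72 h at 37C, then lysed for luciferase measurement.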
FBPA Giardia inh = qHTS Assay for Inhibitors of Fructose-1,6-bisphosphate Aldolase from Giardia Lamblia. purified Giardia FBPA. A8B2U2. 0.71% of 290,000 active. Potency, µM (top dose mostly 59.6 µM), inactives show at the highest dose activity, negative = inhibition, usual class: inhibitors. AID 2451, 2010; note: potency is the fitted concentration of half-maximal effect; nearly all actives have a fitted effect of over 55% in size
Target sequence (A8B2U2 whole entry, looked up): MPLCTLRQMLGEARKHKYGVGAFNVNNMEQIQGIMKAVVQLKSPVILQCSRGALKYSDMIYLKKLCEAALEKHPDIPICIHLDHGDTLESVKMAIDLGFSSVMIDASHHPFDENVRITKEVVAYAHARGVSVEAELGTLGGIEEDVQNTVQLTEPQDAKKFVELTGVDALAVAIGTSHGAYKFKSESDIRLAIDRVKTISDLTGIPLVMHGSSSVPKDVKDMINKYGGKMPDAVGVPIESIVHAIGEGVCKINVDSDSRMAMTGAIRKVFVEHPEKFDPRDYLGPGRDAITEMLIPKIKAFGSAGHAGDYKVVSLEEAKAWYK
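40 nM FBPA preincubated 10 min at RT with compound (up to 57.5 uM final), then substrate plus GAPDH/TPI/NAD/arsenate coupling and diaphorase/resazurin added. Fluorescence read after 20 min at RT, 525/598 nm.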
HCV inh = qHTS Assay for Inhibitors of Hepatitis C Virus (HCV); Huh7.5.1 HCVcc-Cre infection, luciferase reporter, 44 h; Potency, µM (doses to about 41.8 µM), inactives show top-dose activity change, negative = inhibition, usual class: inhibitors; 3.4% of 340,000 active; AID 651820, 2012; note: potency is the fitted concentration of half-maximal effect
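Antiviral activity was scored by luciferase reporter output from cells infected with HCVcc-Cre (~0.5 moi) in presence of compound, 44 h infection period, cells seeded 1,000/well 4 h prior.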
An asterisk follows results filed as active; ? = inconclusive; nt = no result shown; ! = repeats disagree; [ ] = dose if it differs, or a comment. Unless noted, calls come from the whole dose curve; as a rule, active = well fitted curve in the direction sought with a large enough effect; inconclusive = small, poorly fitted or top-dose-only effect, or another doubt; inactive = no such curve, though single readings can be large; an effect the other way counts as inactive or inconclusive. % is set by controls: 0 for no effect and ±100 for the full control effect.

SMILES	FMDV inh	LASV entry inh	MARV entry inh	HCMV antiviral	FBPA Giardia inh	HCV inh
C/C(=N/Nc1nc(C)cc(C)n1)c1ccc(Br)cc1	4.7%	-10.5%[46.1 µM]	?	?	?	?
COc1ccc(CN(C)C(C)C(=O)Nc2ccc([N+](=O)[O-])cc2Cl)cc1OC (stereo unspecified)	?	?	?	80.2	-1.2%	?
Cc1cccc(-c2sc(Nc3ccccc3)n[n+]2-c2ccc(F)cc2)c1	17.5%	nt	nt	66.8	-21.3%	1.2%
CC(C)c1ccc(NC(=O)CSc2nc3ccccc3nc2Cc2ccccc2)cc1	16.1%	29.3%[46.1 µM]	nt	-12.4	nt	nt
CCCOC(=O)CSc1nnc2ccc3ccccc3n12	0.0%	3.8%[46.1 µM]	-0.9%[46.1 µM]	13.1	nt	nt
COc1cc2nc(SCc3cccc(Cl)c3)n3nc(CCn4nc(C)cc4C)nc3c2cc1OC	-9.0%	7.3%[46.1 µM]	5.3%[46.1 µM]	8.3	nt	nt
O=C(O)CCNc1cc2ccccc2cc1C(=O)O	0.6%	0.1%	-0.6%	-14.2	4.46µM*	10.6%
CCCOc1ccc(C(C)=O)cc1Cc1c(O)[nH]c(=S)[nH]c1=O	-6.1%	?	2.8%	-1.7	?	26.8%
O=C(N/N=C/c1ccsc1)c1ccc2ccccc2n1	50.7%	-17.9%[46.1 µM]	?	-67.3*	-13.2%	-1.5%
CCC1CCCCN1C(=O)c1nn(-c2ccc(C)cc2)c(=O)c2c1c1ccccc1n2C (stereo unspecified)	?	21.9%[46.1 µM]	0.9%[46.1 µM]	0.9	nt	nt
COc1cc(C2c3cc4c(cc3C(OC(C)=O)[C@H]3COC(=O)C23)OCO4)cc(OC)c1OC (stereo partly specified)	-15.8%	nt	nt	nt	1.5%	nt
Cc1cc(C)n(-c2nc(NCCCO)c3c4c(sc3n2)CCCC4)n1	12.2%	-5.2%	?	nt	-6.3%	7.08µM*
CC12C=C(/C=C/CCc3ccco3)C(C)(C1)C(CCc1ccco1)CC2=O (stereo unspecified)	nt	nt	-5.8%[14.2 µM]	nt	-5.7%[12.9 µM]	nt
Cc1sc2nc(CN3CCCCC3)nc(Nc3ccc4c(c3)OCCO4)c2c1C	-8.7%	-14.4%	-0.3%[46.1 µM]	-62.5*	-0.8%	4.4%
CCOc1ccc(NC(=O)c2cc(SC)ccc2Cl)cc1	-18.1%	0.2%	?	?	-4.5%	-18.1%
C[C@@H]1C=CCCO[C@]12C(=O)N(Cc1ccccc1C(F)(F)F)c1ccccc12	nt	nt	-12.3%[14.2 µM]	?	nt	nt
Cc1cc(C)c2nc(N3CCC(C(=O)NCCCN4CCCCC4)CC3)sc2c1	?	?	?	-103.3*	1.5%	?
Cc1ccnc(NC(=O)c2cccc(S(=O)(=O)N3CCOCC3)c2)c1	9.7%	10.4%	-0.4%	17.5	nt	-8.3%
COc1cccc(NC(=O)C(C)Sc2nnc(C3CC3)n2C2CC2)c1 (stereo unspecified)	7.4%	nt	nt	16.4	nt	-12.0%
O=C(c1ccc(S(=O)(=O)N2CCCCC2)cc1)N1CCN=C1SCc1cccnc1	-6.7%	nt	-2.0%	-26.7	-0.5%	-0.4%
CCN(CC)CCCNC(=O)c1ccc(N2CCCCC2)c(NS(=O)(=O)c2ccc(C)cc2)c1	8.6%	10.6%	14.6µM*	-33.9	-2.1%	-11.5%
CCC1=Nc2cc(C(=O)NCCN(CC)CC)ccc2Sc2ccccc21	-16.9%	?	?	?	nt	nt
C/C=C/c1ccc(OCC(=O)Nc2ccc(OC)c(OC)c2)c(OC)c1	-18.7%	-13.9%[46.1 µM]	?	-3.4	1.5%	?
O=C1NC(=S)N/C1=C\c1cccnc1	-1.3%	nt	nt	?	-0.8%	18.2%
O=C(Oc1ccc(N(C(=O)c2ccncc2)S(=O)(=O)c2ccc(F)cc2)cc1)c1ccncc1	-14.2%	0.3%	-2.8%	-33.3	-3.1%	-17.4%
SMILES	FMDV inh	LASV entry inh	MARV entry inh	HCMV antiviral	FBPA Giardia inh	HCV inh
CCOC(=O)c1ccc(NC(=O)Nc2ccc3snnc3c2)cc1	-3.8%	10.1%[46.1 µM]	15.7%[46.1 µM]	-105.6*	nt	nt
CCOC(=O)CC1=C(C(=O)OCC)[C@H](c2ccc(OC)c(OC)c2)C(C#N)=C(N)O1	nt	nt	0.9%	nt	nt	nt
CCN(C(=O)/C=C/c1ccc2c(c1)OCO2)c1ccccc1	9.7%	0.1%	23.2%	-70.6*	5.1%	-6.2%
COC(=O)c1ccc(-c2ccc(C3C4C=CCC(C)C4C(=O)N3Cc3ccccc3)c(F)c2)cc1 (stereo unspecified)	nt	nt	nt	nt	0.1%	nt
CS(=O)(=O)Nc1cccc(C(=O)CC2(O)C(=O)Nc3ccccc32)c1 (stereo unspecified)	-1.5%	8.4%	8.7%	-67.7*	0.0%	10.1%
CCN(CC)CCCNc1oc(-c2cccc(Cl)c2)nc1C#N	-14.1%	-1.9%	16.4µM*	8.4	-3.6%	?
O=C1[C@H]2[C@H]3[C@H](O)[C@H](O)C/C(=N/OC[C@@H](O)COCc4ccco4)[C@H]3CC[C@@H]2C(=O)N1Cc1ccc2c(c1)OCO2	nt	nt	nt	nt	0.0%[12.9 µM]	nt
O=C(Nc1ccc(Cl)c(Cl)c1)Nc1ccc(N2CCCC2)c(S(=O)(=O)Nc2ccccc2Cl)c1	-2.9%	8.91µM*	?	-99.0*	-0.8%	?
N#C/C(=N\Nc1ccc([N+](=O)[O-])cc1)C(N)=S	-27.5%	?	?	-95.3*	?	10µM*
Cc1cc([N+](=O)[O-])nn1CC(=O)Nc1ccc(Cl)cn1	-8.2%	-6.4%[46.1 µM]	-1.3%[46.1 µM]	-60.4*	2.7%	5.6%
COc1cccc(CNC(=O)c2c(OC)cc(=O)n3c2CCN(C(=O)c2cc(C)ccc2C)CC3)c1	17.5%	nt	nt	nt	nt	nt
CCCC(C)C(=O)Nc1nc(C)c(-c2csc(Nc3ccc(Cl)cc3)n2)s1 (stereo unspecified)	?	nt	nt	-80.1*	0.2%	-6.8%[8.37 µM]
Brc1cnc(N2CCCC2)nc1N1CCOCC1	-17.0%	0.2%	-17.1%	33.9	-1.8%	22.4µM*
Cc1ccc2nc(C)c3c(c2c1)OC(C(C)(Cl)Br)C3 (stereo unspecified)	?	?	-22.8%[46.1 µM]	-20.3	-2.2%	7.08µM*
CCCC(=O)N(Cc1cc(=O)[nH]c2ccccc12)c1ccccc1C	-10.1%	?	?	-72.8*	3.9%	-4.1%
COc1ccccc1CCNC(=O)c1cc(-c2ccncc2)nc2ccc(Br)cc12	?	?	?	-66.2*	-1.3%	0.891µM*
C[C@@H](OC(=O)c1[nH]cnc1C(=O)NCc1ccc(CNC(=O)OC(C)(C)C)cc1)c1ccccc1	31.6µM*	nt	nt	-14.6	nt	?
COc1ccccc1CNc1nc(NC(C)C)nc2cc(-c3ccccc3)sc12	-6.1%	nt	nt	-36.4	nt	nt
Cc1cc(C)cc(NC(=O)Nc2cc(-c3ccccc3)nn2C)c1	-4.2%	4.3%[46.1 µM]	22.0%[46.1 µM]	-68.7*	-3.0%	1.1%
CCc1cc(C(=O)NNC(=S)NC2CCCCC2)cs1	77.4%	nt	nt	25.2	nt	?
O=C(O)Cn1c2ccccc2c2ccccc21	-4.9%	0.0%	0.4%	-10.9	5.5%	3.98µM*
